# Measurements: the supplement of paper PMC11417369
# ± gives the standard deviation of the averaged measurements. The full ranking holds about 25,000 sequences; the median of “ln(normalized median fluorescence intensity)” is about 10, and the highest 2% start at about 12. The full list was thinned out, with the highest values kept by preference.
# System: PfAP2-G AP2 domain (GST-tagged)
# Assay: gcPBM binding intensity (ln(normalized median fluorescence intensity)); higher = stronger DNA binding
# Outline: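 Binding of GST-tagged P. falciparum DNA-binding domains, expressed in E. coli and used at about 25 μg on average, was carried out for 1 h in 1× PBS containing 1% milk, 0.2 mg/ml BSA, 0.5% salmon testes DNA and 0.03% Triton X-100. The target was an Agilent 4 × 180k array of primer-extended double-stranded 36-bp intergenic genomic probes plus negative controls, read with Alexa488 anti-GST antibody at 488 nm. Binding intensity is the highest Masliner-normalised natural-log median intensity across replicate spots of either probe orientation.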
row,Sequence,gcPBM binding intensity (ln)
1,TTAAAAAAAAAAAAAAGTACACACTTATAAAATATT [XGTACX_site1630],11.6 ± 0.91
2,ATATATAATTTTTGCTGTACACAAAATATTAATTTA [XGTACX_site2057],11.5 ± 0.86
3,TTTCACACTATTTCATGTACACATAAAATTATATAT [XGTACX_site8692],11.4 ± 0.94
4,TGGAATAATACGCGTACACACATATAAATATTAATA [CACACA_site6211],11.7 ± 0.91
5,ACCCATTGCTCACGTGCACACATAGAAAAATAATTC [CACACA_site4389],10.8 ± 0.58
6,AGCATAAACAATTTTTGAAAAAATATACACTCATAG [CACACA_negctrl_site890],9.935 ± 0.007
7,ATACATATATAAATACGTACATATATAATTATATAT [XGTACX_site8178],11.6 ± 0.93
8,TTGTATTATTAAATTATAAAACCTATAATTATGGAT [GTGCAC_negctrl_site340],9.68 ± 0.099
9,ATTCTTTTATTTAGTAGTACATTTGTATTTTATTCA [XGTACX_site5790],11.5 ± 0.95
10,AAGGCATACAATACCTGTACGCAACCTTAAAAAGAA [XGTACX_site6070],11.5 ± 0.91
11,GTATATCACACATTTGCATGTTGTCAATAGTTTATC [TGCATGCA_site134],10.23 ± 0.014
12,AATTTAATATAATGCACACATAAAAAAAAAATCAAA [CACACA_site1],10.1 ± 0.18
13,CCAGTGTGCACCTTGCGTACATATTAAATTAATTAA [XGTACX_site3729],11.5 ± 0.96
14,ATCTTTCGTACATGTACACACAGAAAAAAAAAAAAA [CACACA_site2502],11.5 ± 1
15,GTAAAAAAAAAAAAAAGTACATTATACATATATTTA [XGTACX_site5447],11.3 ± 0.81
16,ATATAAGATTTAAGAAGTACAATTATACAGTAGATC [XGTACX_site7501],11.4 ± 0.88
17,ATATGTATTAAGTGTACACATATAATGTATTTTGTT [CACACA_site4177],11.6 ± 0.92
18,TATATTTTTTTAAAAAGTACTTTGTATATATATATA [XGTACX_site1300],11.1 ± 0.83
19,TACATAATAATAAGGCGTACATAAAAATTAAAAATT [XGTACX_site8769],11.4 ± 1
20,GACATTAATTATTTGACACACGACTGGGTGGTGATT [CACACA_site306],10.09 ± 0.021
21,TTTTATACATAAATATGTACGTATATATAATGAATT [XGTACX_site1337],11.3 ± 0.73
22,TTAAAAATATTATGTACACACATTTTAGATATTTGT [CACACA_site1846],11.6 ± 0.77

row,Sequence,gcPBM binding intensity (ln)
1,TGCATGCATTATCATAGTACATATAATGTTGTATAA [XGTACX_site2775],10.7 ± 0.45
2,ACTTGTAAGAAACACACACACACACCCATATATATA [CACACA_site796],10.2 ± 0.14
3,ACCAAATTATCAAATGGTACACATAAAATAATAAAA [XGTACX_site865],11.3 ± 0.74
4,AAAACAAACATTACACGTACAAAACAAGTTATAGAC [XGTACX_site6320],11.4 ± 0.74
5,AAAAAAAAAAAAAAAAGTACACAAATAGATTTATAT [XGTACX_site3727],11.6 ± 0.88
6,ACGGGCGACACATAAGTGCGCAAAAAAAAAAAAATA [GTGCAC_site9688],10.4 ± 0.46
7,AAAAAAAAAAAAATGTAATTTTTTAATTATTTATAT [GTGCAC_negctrl_site436],9.47 ± 0.11
8,TATTATATTATGTGATGTACATATTTATATAGGCCC [XGTACX_site4746],11.2 ± 0.8
9,AAACGATTAATGTGTACACACATAGTTATAAACATA [CACACA_site7073],11.7 ± 1.2
10,ATAAACAGATAAAAGGGTACACACATATATACATGT [XGTACX_site452],11.4 ± 0.84
11,ATATAAAATAAATAAGTGCAGATAAATTTATGTGAC [GTGCAC_site9504],10.25 ± 0.057
12,TATTTTATATGATAGGTGCATTTTTTTTTTTTTTTT [GTGCAC_site9757],10.4 ± 0.48
13,TACATAAACATTTATACACACATTATGTATACATAT [CACACA_site405],10.04 ± 0.035
14,ATACATATAATATATGCATGTACCAATCAAATATAT [TGCATGCA_site192],10.5 ± 0.29
15,TACAAATTAATATGTACACACAAATATAAATATGTA [CACACA_site7016],11.5 ± 0.98
16,TATATCTACTACACACGTACACAAAATAAGATACCT [XGTACX_site7886],11.5 ± 0.97
17,TATATATGTATGTATTGTACAATTAAAAATATGTAT [XGTACX_site3990],10.8 ± 0.43
18,TTATAATTAAGATATAATCAATAATAACAAATGAAC [CACACA_negctrl_site1690],9.84 ± 0.014
19,TTCGACGAGAGCAAGTGTACTCTTGAATAATTTATA [XGTACX_site7613],11.3 ± 0.9
20,AAAGTAAAAACACATACATGCATATACACATATAAC [TGCATGCA_site341],9.9 ± 0.12
21,TATTTGTGTATTTTTACACACATTAATATATTTATA [CACACA_site7562],9.9 ± 0.2
22,ATATTAAATATAATTTGTACGCATTTTTTTTTTTTT [XGTACX_site1910],11.5 ± 0.82
